In PubChem BioAssay AID1159580 (chemical genetic matrix, 2015):
Among all 5,500 compounds or so, about 2,000 (36%) were called active. Inconclusive results (about 18%) are left out. Rule as the data show it: active = normalized growth mostly below about 0.91 (no sharp cut-off); inconclusive = no clear call, values can overlap the other calls; inactive = mostly above about 0.92. This is one part of the list.

Assay: chemical genetic growth profiling, strain panel (AID 1159580);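 also: tested at 20 µM; growth read once vehicle control cultures reached saturation at 30 °C; 1 = growth at the plate median or of vehicle wells; lower values mean less growth of the strain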
Conditions: growth OD

Measured: normalized growth

COc1cc2c3cc1Oc1cc(ccc1O)C[C@@H]1c4c(cc(OC)c(O)c4Oc4ccc(cc4)C[C@@H]3N(C)CC2)CC[N+]1(C)C
inactive: S. cerevisiae deletion strains, locus YKL009W, strain mrt4, hits give low values 1.04 | S. cerevisiae deletion strains, locus YKL068W, hits give low values 0.997 | S. cerevisiae deletion strains, locus YKL085W, strain MDH1 (second series), hits give low values 0.988 | S. cerevisiae deletion strains, locus YKL085W, strain MDH1, hits give low values 0.988 | S. cerevisiae deletion strains, locus YKL160W, strain elf1, hits give low values 1.04 | S. cerevisiae deletion strains, locus YKL190W, strain CNB1, hits give low values 1.01 | S. cerevisiae deletion strains, locus YKR001C, strain vps1, hits give low values 1.01 | S. cerevisiae deletion strains, locus YKR026C, strain gcn3, hits give low values 1 | S. cerevisiae deletion strains, locus YKR091W, strain srl3, hits give low values 0.999 | S. cerevisiae deletion strains, locus YLL001W, strain dnm1, hits give low values 1.04 | S. cerevisiae deletion strains, locus YLL026W, hits give low values 1.01 | S. cerevisiae deletion strains, locus YLL041C, strain sdh2, hits give low values 1 | S. cerevisiae deletion strains, locus YLR027C, strain aat2, hits give low values 1.02 | S. cerevisiae deletion strains, locus YLR039C, strain RIC1, hits give low values 1.09 | S. cerevisiae deletion strains, locus YLR058C, strain SHM2, hits give low values 1.01 | S. cerevisiae deletion strains, locus YLR102C, strain apc9, hits give low values 1 | S. cerevisiae deletion strains, locus YLR113W, strain HOG1, hits give low values 0.996 | S. cerevisiae deletion strains, locus YLR221C, strain rsa3, hits give low values 0.966 | S. cerevisiae deletion strains, locus YLR258W, strain gsy2, hits give low values 0.988 | S. cerevisiae deletion strains, locus YLR262C, strain YPT6 (second series), hits give low values 1.04 | S. cerevisiae deletion strains, locus YLR262C, strain YPT6, hits give low values 1.06 | S. cerevisiae deletion strains, locus YLR268W, strain sec22, hits give low values 1.04 | S. cerevisiae deletion strains, locus YLR320W, strain mms22, hits give low values 0.967 | S. cerevisiae deletion strains, locus YLR330W, strain CHS5, hits give low values 1.01 | S. cerevisiae deletion strains, locus YLR342W, strain FKS1 (second series), hits give low values 0.999 | S. cerevisiae deletion strains, locus YLR342W, strain FKS1, hits give low values 1.02 | S. cerevisiae deletion strains, locus YLR357W, strain rsc2, hits give low values 0.958 | S. cerevisiae deletion strains, locus YLR370C, strain arc18, hits give low values 1.01 | S. cerevisiae deletion strains, locus YLR371W, strain rom2, hits give low values 1.01 | S. cerevisiae deletion strains, locus YLR384C, strain iki3, hits give low values 1 | S. cerevisiae deletion strains, locus YLR418C, strain cdc73, hits give low values 0.986 | S. cerevisiae deletion strains, locus YML016C, strain PPZ1, hits give low values 1.01 | S. cerevisiae deletion strains, locus YML032C, strain rad52, hits give low values 0.981 | S. cerevisiae deletion strains, locus YML120C, strain ndi1, hits give low values 1.03 | S. cerevisiae deletion strains, locus YML124C, strain tub3, hits give low values 0.999 | S. cerevisiae deletion strains, locus YMR058W, strain fet3, hits give low values 1 | S. cerevisiae deletion strains, locus YMR078C, strain ctf18, hits give low values 1.01 | S. cerevisiae deletion strains, locus YMR125W, strain sto1, hits give low values 0.993 | S. cerevisiae deletion strains, locus YMR129W, hits give low values 0.98 | S. cerevisiae deletion strains, locus YMR205C, strain PFK2, hits give low values 1.03 | S. cerevisiae deletion strains, locus YMR223W, strain ubp8, hits give low values 0.994 | S. cerevisiae deletion strains, locus YMR231W, strain pep5, hits give low values 0.993 | S. cerevisiae deletion strains, locus YMR307W, strain GAS1, hits give low values 1.06 | S. cerevisiae deletion strains, locus YNL067W, strain RPL9B, hits give low values 1.04 | S. cerevisiae deletion strains, locus YNL071W, strain lat1, hits give low values 0.969 | S. cerevisiae deletion strains, locus YNL128W, strain TEP1, hits give low values 1.02 | S. cerevisiae deletion strains, locus YNL183C, strain NPR1, hits give low values 0.948 | S. cerevisiae deletion strains, locus YNL209W, strain ssb2, hits give low values 0.982 | S. cerevisiae deletion strains, locus YNL233W, strain BNI4, hits give low values 1.03 | S. cerevisiae deletion strains, locus YNL248C, strain rpa49, hits give low values 0.926 | S. cerevisiae deletion strains, locus YNL250W, strain rad50, hits give low values 1.01 | S. cerevisiae deletion strains, locus YNL271C, strain bni1, hits give low values 1.01 | S. cerevisiae deletion strains, locus YNL298W, strain CLA4, hits give low values 1 | S. cerevisiae deletion strains, locus YNL307C, strain MCK1, hits give low values 1.01 | S. cerevisiae deletion strains, locus YNL322C, strain KRE1 (second series), hits give low values 0.984 | S. cerevisiae deletion strains, locus YNL322C, strain KRE1, hits give low values 0.999 | S. cerevisiae deletion strains, locus YNR049C, strain mso1, hits give low values 0.99 | S. cerevisiae deletion strains, locus YNR052C, strain pop2, hits give low values 1.01 | S. cerevisiae deletion strains, locus YOL006C, strain TOP1, hits give low values 1.1 | S. cerevisiae deletion strains, locus YOL012C, strain htz1 0.91 | S. cerevisiae deletion strains, locus YOL147C, strain pex11, hits give low values 0.995 | S. cerevisiae deletion strains, locus YOR001W, strain rrp6, hits give low values 1.02 | S. cerevisiae deletion strains, locus YOR061W, strain CKA2, hits give low values 1.01 | S. cerevisiae deletion strains, locus YOR069W, strain VPS5, hits give low values 1.01 | S. cerevisiae deletion strains, locus YOR070C, strain gyp1, hits give low values 0.993 | S. cerevisiae deletion strains, locus YOR080W, strain dia2, hits give low values 1.01 | S. cerevisiae deletion strains, locus YOR083W, strain WHI5, hits give low values 1.01 | S. cerevisiae deletion strains, locus YOR106W, strain vam3, hits give low values 1.03 | S. cerevisiae deletion strains, locus YOR136W, strain idh2, hits give low values 1 | S. cerevisiae deletion strains, locus YOR144C, strain elg1, hits give low values 0.993 | S. cerevisiae deletion strains, locus YOR184W, strain ser1, hits give low values 1.01 | S. cerevisiae deletion strains, locus YOR231W, strain MKK1, hits give low values 0.996 | S. cerevisiae deletion strains, locus YOR265W, strain rbl2, hits give low values 0.999 | S. cerevisiae deletion strains, locus YOR270C, strain vph1, hits give low values 0.985 | S. cerevisiae deletion strains, locus YOR290C, strain snf2, hits give low values 0.946 | S. cerevisiae deletion strains, locus YOR316C, strain cot1, hits give low values 1 | S. cerevisiae deletion strains, locus YPL051W, strain arl3, hits give low values 1.01 | S. cerevisiae deletion strains, locus YPL055C, strain LGE1, hits give low values 1.04 | S. cerevisiae deletion strains, locus YPL078C, strain atp4, hits give low values 1.04 | S. cerevisiae deletion strains, locus YPL106C, strain sse1, hits give low values 0.937 | S. cerevisiae deletion strains, locus YPL240C, strain hsp82, hits give low values 1 | S. cerevisiae deletion strains, locus YPL256C, strain CLN2, hits give low values 0.99 | S. cerevisiae deletion strains, locus YPR119W, strain clb2, hits give low values 1 | S. cerevisiae deletion strains, locus YPR141C, strain kar3, hits give low values 1.01 | S. cerevisiae deletion strains, locus YPR163C, strain tif3, hits give low values 0.992 | S. cerevisiae deletion strains, locus YPR167C, strain met16, hits give low values 0.999 | S. cerevisiae deletion strains, strain wtn01, hits give low values 1.01 | S. cerevisiae strains, strain wild type, hits give low values 1.01
